# Source: PubChem BioAssay
# M1 ag: agonists of human M1 muscarinic receptor | P11229 | CHO-K1 hM1, Fluo-8 calcium fluorescence, agonist mode; 0% DMSO, 100% acetylcholine EC100 | activation, % at 3 µM | 0.33% of 360,000 active | AID 588814;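 active means activation above the run's mean compound activation plus 3 SD, cut at about 16% in these data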;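 further: peak over basal fluorescence ratio within a 140 s kinetic read after compound addition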
# Target sequence (P11229 whole entry, looked up): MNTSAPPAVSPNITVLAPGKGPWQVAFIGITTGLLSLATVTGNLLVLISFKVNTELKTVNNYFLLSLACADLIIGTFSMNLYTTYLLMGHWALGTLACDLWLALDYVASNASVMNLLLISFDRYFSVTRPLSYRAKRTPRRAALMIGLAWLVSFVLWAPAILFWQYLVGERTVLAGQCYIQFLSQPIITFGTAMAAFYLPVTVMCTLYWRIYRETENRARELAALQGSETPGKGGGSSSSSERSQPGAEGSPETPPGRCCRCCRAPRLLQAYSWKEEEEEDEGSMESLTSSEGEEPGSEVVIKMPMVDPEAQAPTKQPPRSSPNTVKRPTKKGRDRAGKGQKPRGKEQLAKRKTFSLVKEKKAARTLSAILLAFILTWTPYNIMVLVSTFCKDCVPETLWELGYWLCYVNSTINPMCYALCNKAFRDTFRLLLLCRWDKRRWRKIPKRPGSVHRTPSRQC
# CHRM1 antagonist: blocks human M1 muscarinic receptor. P11229. CHO-K1 hM1, Fluo-8 calcium fluorescence, ACh EC80 antagonist. inhibition, % at 3 µM. 1.3% of 360,000 active. AID 588852;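 active means percent inhibition above its own plate's cutoff, namely the mean of that plate's compound wells plus 3 SD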;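 further: peak over basal fluorescence ratio during 140 s after agonist addition; 0% = ACh EC80 plus DMSO and 100% = DMSO alone without agonist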
# CHRM1 PAM: human CHRM1 positive allosteric modulation; P11229; CHO-K1 hM1, Fluo-8 calcium fluorescence, ACh EC20; 0% = ACh EC20, 100% = maximal ACh; activation, % at 3 µM; 0.088% of 360,000 active; AID 588819; in the data active means activation above about 19%, passing the limit was not always enough
# M1 PAM parental: M1 PAM counterscreen hit in parental CHO-K1 cells. ATP EC20, Fluo-8 calcium fluorescence; 0% at ATP EC20, 100% at ATP max. activation, % at 3 µM. 0.02% of 360,000 active. AID 602247;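 active means activation above the run cutoff, the mean activation of all test compounds plus 3 SD, cut at about 40% in these data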;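 further: peak over basal fluorescence ratio in a 140 s read after ATP addition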
# CHO-K1 Ca antag: counter-screen for M1 antagonists: effect in parental CHO-K1 cells. ATP-induced calcium, Fluo-8 fluorescence. inhibition, % at 3 µM. 0.6% of 360,000 active;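 active means inhibition above a per-plate cutoff, the plate's mean sample inhibition plus 3 SD, cut at about 24% in these data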;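 further: 0% = DMSO plus EC80 ATP and 100% = DMSO alone without ATP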
# CHO-K1 Ca ag: nonselective activator or artifact in parental CHO-K1 cells; Fluo-8 calcium fluorescence; scaled to maximal ATP response, vehicle zero; activation, % at 3 µM; 0.48% of 360,000 active; AID 602248; in the data active means activation above about 15%;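 further: untransfected CHO-K1 host cells lacking M1 receptor as counterscreen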
# Numbers without * were called inactive. An excerpt weighted towards active compounds, which were near 2.4% of everything screened.
SMILES,M1 ag,CHRM1 antagonist,CHRM1 PAM,M1 PAM parental,CHO-K1 Ca antag,CHO-K1 Ca ag
COc1ccc2nc3ccccc3nc2c1NC(=O)c1ccc(Cl)cc1Cl,-3.9,6.3,-2.1,22.6,-5.2,0.3
C=CCNC(=S)N/N=C/c1cccc([N+](=O)[O-])c1,-13.9,-6.7,7.8,21.2,0.2,0.9
Cc1cc(/C=N/n2cnnc2)c(C)n1-c1ccc(OCc2ccc(Cl)cc2)cc1,-0.4,37.5,-15.1,4.3,24.2*,8.6
COc1ccccc1NC(=O)C1CCN(S(C)(=O)=O)CC1,2.8,-26.5,21.7,-18.7,1.1,0.6
CCC1Sc2ccc(S(=O)(=O)Nc3ccc(OC)c(OC)c3)cc2NC1=O (centres undefined),4.7,22.6,-11.6,-6.0,33.6*,11.6
CCC/C=C/c1ccc(CN2C(C(C)C)C(=O)N(Cc3cn(Cc4ccco4)nn3)CCS2(=O)=O)cc1 (centres undefined),-0.9,-11.2,12.4,16.1,2.9,-0.1
Cc1ccc(-c2onc3ccc(C(=O)O)cc23)cc1,9.6,-1.4,2.2,7.4,2.7,18.9*
CCc1ccc(OCC(=O)NNC(=O)C2CCC2)cc1,-1.7,-6.2,5.9,5.7,-9.2,1.8
Cc1ccc(S(=O)(=O)N2C[C@H]3C(=O)C[C@@H](c4cccc(Cl)c4)N(S(=O)(=O)c4ccc(C)cc4)[C@H]3C[C@H]2c2ccc(Cl)cc2)cc1,-2.3,-6.7,-1.6,-6.7,0.9,0.0
O=C1NC(=S)S/C1=C\c1cc(Cl)cc(Cl)c1O,40.1*,36.1*,-12.6,0.1,14.5,37.2*
CCCC(=O)N1CCN(c2ccc(NC(=O)c3cccs3)cc2Cl)CC1,-7.9,-3.5,9.1,11.4,-0.5,0.3
COc1cc(/C=C2\SC(=S)N(C(C(=O)O)c3ccccc3)C2=O)ccc1O (centres undefined),17.3*,5.7,-8.7,-14.8,6.6,29.2*
Cc1cnc(C(=O)OC(C(=O)c2c[nH]c3ccccc23)c2ccccc2)cn1 (centres undefined),2.8,3.0,4.1,2.5,-7.5,3.0
O=C(Nc1ccc(Cl)c(Cl)c1)Nc1ccccc1O,1.9,19.1,-7.4,-9.1,24.6*,13.0
CC(CNCc1ccc2c(c1)OCO2)NCc1ccc2c(c1)OCO2 (centres undefined),-8.9,-4.2,-6.9,43.1*,-23.6,1.8
Cc1cccc[n+]1CC(=O)c1ccc2c(c1)OCCO2,-10.6,27.5*,-26.9,1.2,5.5,-0.1
CCOc1ccc(NC(=O)CN(C)C(=O)c2cc(-c3ccc(OC)cc3)nc3ccccc23)cc1OCC,-2.1,30.3*,-8.2,-15.3,14.1,5.3
COc1ccc(NC(=O)C2Cc3c(-c4cccc(C(N)=O)c4)ccnc3O2)cc1OC (centres undefined),-0.2,-18.5,4.2,-2.8,-7.5,-0.2
Cc1cc(O)ccc1-c1cc(C(=O)NCc2ccc(F)cc2)[nH]n1,25.1*,3.2,-3.3,-2.6,-11.0,8.2
CC(C)CNC(=S)N1CCC(c2nc(-c3ccc(F)cc3)no2)CC1,-4.3,33.0*,-15.4,-9.6,15.4,12.2
CCOc1ccc(CCNS(=O)(=O)c2ccc3c(c2)oc(=O)n3C)cc1OCC,11.4,-3.8,8.4,3.7,11.2,15.1*
CCOC(=O)N1CCC(N2Cc3cccc(C(=O)NCc4ccc(C)cc4)c3C2=O)CC1,-3.4,-7.4,-0.8,-0.7,4.6,0.1
CCOC(=O)C1CCCN(C(=O)c2ccc(S(=O)(=O)N3CCOCC3)cc2)C1 (centres undefined),-0.3,17.2,-6.9,-21.9,0.5,0.2
CCN(CC)CCSc1nnc2c3ccccc3n(Cc3ccccc3)c2n1,-6.4,51.2*,-22.0,12.9,-7.7,0.9
